Molecules are shown by their SMILES. More than one record can exist for a structure, and the calls need not agree. The source made the active and inactive calls. Rule for the calls: active = hit-call score of the fitted dose curve at least 0.9, where 1 is the maximum; inactive = score below 0.9.

36 molecules from PubChem BioAssay (EPA / NIEHS) can be followed below.

The nature of this test: ATG_E_Box_CIS: Attagene CIS-FACTORIAL HepG2 Assay for human Enhancer Box (E-box) (AID 2282936). Conditions: HepG2 E-box cis-reporter transcription, actives raise or lower the signal. The method, then: ATG_CIS is a cell-based, multiplexed-readout assay that uses HepG2, a human liver cell line, with measurements taken at 24 hours after chemical dosing in a 24-well plate.ATG_E_Box_CIS is one of 52 assay component(s) measured or calculated from the ATG_CIS assay. It is designed to make measurements of mRNA induction, a form of inducible reporter, as detected with fluorescence intensity signals by Reverse transcription polymerase chain reaction (RT-PCR) and Capillary electrophoresis technology.Data from the assay component ATG_E_Box_CIS was analyzed into 1 assay endpoint. This assay endpoint, ATG_E_Box_CIS, was analyzed with bidirectional fitting relative to DMSO as the negative control and baseline of activity. Using a type of inducible reporter, measures of mRNA for gain or loss-of-signal activity can be used to understand the reporter gene at the transcription factor-level as they relate to the gene USF1. Furthermore, this assay endpoint can be referred to as a primary readout, because this assay has produced multiple assay endpoints where this one serves a reporter gene function. To generalize the intended target to other relatable targets, this assay endpoint is annotated to the dna binding intended target family, where the subfamily is basic helix-loop-helix protein.
Human liver HepG2 cells are transiently transfected with multiple reporter transcription units (MRTUs) in 6-well plates using FuGene 6 reagent (Roche; 3 ml FuGene/1 mg DNA). The MRTU constructs are regulated by a cis-regulating element (promoter). […] A major difference between the CIS and TRANS system is that in CIS activities of endogenous TFs are measured, whereas the TRANS assay evaluates changes in activities of exogenous, chimeric NR-Gal4 proteins. […] At the end of 24 hour incubation, total RNA was isolated using TriZol reagent (Invitrogen). The isolated RNA is then reverse-transcribed using oligo(dT) primer and Mo-MLV reverse transcriptase (Invitrogen) with DNAse I (Ambion) treatment for 30 min. The one-tenth of the produced cDNA was amplified by PCR using Taq DNA polymerase (Invitrogen) and two reporter sequence-specific primers. The PCR products were fluorescently labeled by primer extension with 6-arboxyfluorescein (6-FAM) 5'-labeled reporter sequence-specific primer (2 min at 95 C, 20 s at 68 C and 10 min at 72 C) and these products were digested with 5U of HpaI (New England Biolabs) for 2h at 37 C. The fragments were purified using Qiaquick PCR columns (Qiagen), analyzed on an ABI 3130xL genetic analyzer (Applied Biosystems) with peak positions identified by using a set of X-rhodamine (ROX)-labeled MapMarker1000 molecular weight standards (BioVentures). The raw capillary electrophoresis data was processed using Attagraph software (Attagene).
Take `FC(F)(F)C1(F)C(F)(F)C(F)(F)C(F)(F)C1(F)F`: the outcome was inactive.
Take `NC(C(F)(F)F)C(F)(F)F`: the outcome was inactive.
With `CCOC(=O)c1nc(C(Cl)(Cl)Cl)n(-c2ccc(Cl)cc2Cl)n1`, the result was inactive.
The same measure, in the same setting: the same measure for `COc1cccc(O)c1`: “inactive”.
On the same count and under the same terms, with `CCC1CO1` (stereo not given) the entry was “inactive”; with `C/C=C/C(=O)C1=C(C)CCCC1(C)C`, “inactive”; with `Cc1cc(Cc2cc(C)cc(C(C)(C)C)c2O)c(O)c(C(C)(C)C)c1`, “inactive”.
In general, AC50 refers to the concentration at which the activity in the assay is half-maximal. For `Cc1cc(C(C)(C)C)c(O)c(C(C)(C)C)c1`, the AC50 was 56.6 µM (active) and the outcome was inactive.
`CCCC=O`: the result was inactive.
Turning to `NCc1cccc(CN)c1`, the result was inactive.
Regarding `C=C(c1ccc(C(=O)O)cc1)c1cc2c(cc1C)C(C)(C)CCC2(C)C`, the concentration at half-maximal activity (AC50) is 19 µM (active) and the result was inactive.
Consider `COc1cc([N+](=O)[O-])ccc1N`, for which the result was inactive.
Same read-out and setting: with `CCc1ccccc1O` the entry was “inactive”.
`Oc1cccc2c(O)cccc12`: the concentration at half-maximal activity (AC50) was 27.3 µM (active).
Regarding `CCOCCOCC`, the result was inactive.
With `CCOC=C(C(=O)OCC)C(=O)OCC`, the outcome was inactive.
The same measure, in the same setting: with `CCCCC(CC)C(=O)O` (stereo not given) the entry was “inactive”.
`CC(C)c1c(C(=O)Nc2ccccc2)c(-c2ccccc2)c(-c2ccc(F)cc2)n1CC[C@@H](O)C[C@@H](O)CC(=O)O`: the AC50 is 28.2 µM (active) and the result was inactive.
For `COc1ccccc1NC(=O)c1cc2ccccc2cc1O`, the AC50 was 26.7 µM (active).
As to `c1ccc(CNc2ncnc3c2ncn3C2CCCCO2)cc1` (stereo not given), the outcome was inactive.
Still for that read-out and setting: with `O=S(=O)(O)C(F)(F)C(F)(F)C(F)(F)C(F)(F)C(F)(F)C(F)(F)C(F)(F)C(F)(F)C(F)(F)C(F)(F)F` the entry was “inactive”; with `C=CC(=C)CC/C=C(\C)CCC=C(C)C`, “inactive”.
Turning to `O=C1OC2(c3ccccc31)c1cc(I)c(O)c(I)c1Oc1c2cc(I)c(O)c1I`, the AC50 is 34.6 µM (active) and the outcome was inactive.
Turning to `C=COC(=O)C(C)(C)CCCCCC`, the outcome was inactive.
On the same count and under the same terms, the same measure for `CCN(CC)CC`: “inactive”; for `C=CC(F)(F)C(F)(F)C(F)(F)C(F)(F)F`: “inactive”; for `O=C(c1cc(O)c(O)c(O)c1)c1ccc(O)c(O)c1O`: “inactive”.
For `Cc1cc(C(=C2C=CC(=Nc3ccc(S(=O)(=O)O)cc3)C=C2)c2ccc(Nc3ccc(S(=O)(=O)O)cc3)cc2)cc(S(=O)(=O)O)c1N`, the result was inactive.
As to `Oc1c(Cl)cc(Cl)cc1Sc1cc(Cl)cc(Cl)c1O`, the result was inactive.
Take `C=CCOCC(CO)(CO)CO`: the result was inactive.
On the same count and under the same terms, with `CC(=O)Nc1ccc(O)cc1` the entry was “inactive”; with `FC(F)(F)C(F)(F)C(F)(F)C(F)(F)I`, “inactive”.
As to `C[C@]12CC[C@@H]3c4ccc(O)cc4CC[C@H]3[C@@H]1C[C@@H](O)[C@@H]2O`, the result was inactive.
`C[C@]12CC[C@@H]3c4ccc(O)cc4CC[C@H]3[C@@H]1CC[C@@H]2OC(=O)CCC1CCCC1`: the AC50 was 73.3 µM (active).
Regarding `CCCCCCCCCC=CCC1CC(=O)OC1=O` (stereo not given), the result was inactive.
Regarding `CCCCCCCCCCCCCC[n+]1ccccc1`, the result was inactive.
